# Article PMC7862700, “An all-to-all approach to the identification of sequence-specific readers for epigenetic DNA modifications on cytosine”
# What was measured:
# Assay in all cases: DAPPL (digital affinity profiling via proximity ligation, sequencing); 10 mM Tris-HCl pH 7.5, 50 mM NaCl, 1 mM DTT, 4% glycerol, room temperature, 30 min; GST-TFs on glutathione beads, 16-mer random dsDNA library, 0.1% formaldehyde crosslink after washing; high values mean tight binding
# FEV = target: T1, FEV (Homo sapiens, UniProt Q99581 1-238); details: protein: recombinant; tags: N-terminal GST; dsDNA, one strand shown
# T1 sequence: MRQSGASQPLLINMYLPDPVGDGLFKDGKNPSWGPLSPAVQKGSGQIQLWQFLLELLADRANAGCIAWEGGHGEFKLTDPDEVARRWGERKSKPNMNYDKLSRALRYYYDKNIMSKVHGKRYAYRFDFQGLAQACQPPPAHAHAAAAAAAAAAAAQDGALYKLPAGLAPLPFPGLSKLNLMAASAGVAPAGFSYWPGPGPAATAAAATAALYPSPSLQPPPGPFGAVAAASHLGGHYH
# Summary of the method: (§1)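 GST fusions of human transcription factors were expressed in yeast and captured with glutathione beads. Once given DNA barcodes and pooled alongside a tag-only sample, they were incubated for 30 min at room temperature with 200 nmole of a random double-stranded 16-mer DNA library in Tris/NaCl/DTT/glycerol buffer, then washed, crosslinked (0.1% formaldehyde), proximity-ligated, PCR-amplified and sequenced on an Illumina NextSeq500. The binding signal of each hexamer is its read frequency for a factor divided by its frequency for the tag-only sample.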
# ETV5 = ETV5 (Homo sapiens, UniProt P41161 1-510); details: protein: recombinant; tags: N-terminal GST; dsDNA, one strand shown
# Chain of ETV5 (P41161 whole entry): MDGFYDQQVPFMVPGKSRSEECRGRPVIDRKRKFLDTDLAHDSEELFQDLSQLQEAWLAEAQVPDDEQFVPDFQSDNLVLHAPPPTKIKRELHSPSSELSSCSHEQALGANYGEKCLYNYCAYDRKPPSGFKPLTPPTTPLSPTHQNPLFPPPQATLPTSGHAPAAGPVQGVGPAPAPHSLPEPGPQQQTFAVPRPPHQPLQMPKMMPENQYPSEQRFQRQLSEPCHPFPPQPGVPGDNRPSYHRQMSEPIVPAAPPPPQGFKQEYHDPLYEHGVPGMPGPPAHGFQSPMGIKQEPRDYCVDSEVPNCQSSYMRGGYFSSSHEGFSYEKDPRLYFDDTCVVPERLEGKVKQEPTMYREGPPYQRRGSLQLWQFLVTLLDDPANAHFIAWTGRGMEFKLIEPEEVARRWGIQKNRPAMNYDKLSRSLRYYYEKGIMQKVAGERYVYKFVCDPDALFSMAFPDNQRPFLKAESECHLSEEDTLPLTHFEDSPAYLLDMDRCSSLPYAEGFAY
# Summary of the method: as §1
# HSF1 = HSF1 (Homo sapiens, UniProt Q00613 1-529); details: protein: recombinant; tags: N-terminal GST; chain copies: 3; dsDNA, one strand shown
# Chain of HSF1 (Q00613 whole entry): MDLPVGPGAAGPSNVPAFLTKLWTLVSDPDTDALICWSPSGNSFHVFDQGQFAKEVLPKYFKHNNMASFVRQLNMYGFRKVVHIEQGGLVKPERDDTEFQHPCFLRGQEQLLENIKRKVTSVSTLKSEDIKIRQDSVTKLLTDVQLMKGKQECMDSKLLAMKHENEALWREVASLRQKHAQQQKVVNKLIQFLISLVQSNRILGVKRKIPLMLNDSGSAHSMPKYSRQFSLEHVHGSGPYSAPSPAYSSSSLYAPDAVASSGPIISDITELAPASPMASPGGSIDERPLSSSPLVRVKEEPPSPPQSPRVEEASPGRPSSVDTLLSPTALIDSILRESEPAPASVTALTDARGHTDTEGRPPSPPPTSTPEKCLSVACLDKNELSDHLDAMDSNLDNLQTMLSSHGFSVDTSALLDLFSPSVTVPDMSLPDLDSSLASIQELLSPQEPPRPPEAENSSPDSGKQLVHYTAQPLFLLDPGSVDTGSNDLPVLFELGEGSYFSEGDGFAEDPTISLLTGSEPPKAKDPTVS
# Summary of the method: as §1
# SPIC = target: T2, SPIC (Homo sapiens, UniProt Q8N5J4 1-248); details: protein: recombinant; tags: N-terminal GST; dsDNA, one strand shown
# T2 sequence: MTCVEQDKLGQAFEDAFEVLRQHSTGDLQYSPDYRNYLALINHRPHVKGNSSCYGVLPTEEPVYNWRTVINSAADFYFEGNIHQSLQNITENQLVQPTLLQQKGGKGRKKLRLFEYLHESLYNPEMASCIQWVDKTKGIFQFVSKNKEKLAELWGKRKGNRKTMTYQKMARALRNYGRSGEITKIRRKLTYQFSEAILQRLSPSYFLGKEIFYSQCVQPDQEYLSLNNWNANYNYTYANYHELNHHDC
# Summary of the method: as §1
# ELF4 = ELF4 (Homo sapiens, UniProt Q99607 1-663); details: protein: recombinant; tags: N-terminal GST; dsDNA, one strand shown
# Chain of ELF4 (Q99607 whole entry): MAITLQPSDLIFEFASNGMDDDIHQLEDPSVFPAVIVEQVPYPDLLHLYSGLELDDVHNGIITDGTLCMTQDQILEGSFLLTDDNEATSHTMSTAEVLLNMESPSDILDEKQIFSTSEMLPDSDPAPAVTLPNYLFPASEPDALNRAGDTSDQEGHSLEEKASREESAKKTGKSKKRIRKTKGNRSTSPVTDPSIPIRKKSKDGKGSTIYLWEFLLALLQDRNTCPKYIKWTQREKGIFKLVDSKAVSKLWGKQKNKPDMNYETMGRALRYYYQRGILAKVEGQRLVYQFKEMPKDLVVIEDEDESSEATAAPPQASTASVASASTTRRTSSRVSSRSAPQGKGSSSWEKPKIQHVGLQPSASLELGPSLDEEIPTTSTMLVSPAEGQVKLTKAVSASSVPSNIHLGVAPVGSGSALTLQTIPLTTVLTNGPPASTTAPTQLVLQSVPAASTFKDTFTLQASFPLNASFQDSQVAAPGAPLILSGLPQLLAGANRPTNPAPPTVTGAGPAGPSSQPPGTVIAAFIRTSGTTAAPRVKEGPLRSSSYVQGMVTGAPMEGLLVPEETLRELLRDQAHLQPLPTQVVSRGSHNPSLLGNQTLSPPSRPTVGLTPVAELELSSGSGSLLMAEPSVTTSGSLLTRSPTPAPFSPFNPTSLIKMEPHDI
# Summary of the method: as §1
# ELK4 = target: T3, ELK4 (Homo sapiens, UniProt P28324-2 1-405); details: protein: recombinant; tags: N-terminal GST; dsDNA, one strand shown
# T3 sequence: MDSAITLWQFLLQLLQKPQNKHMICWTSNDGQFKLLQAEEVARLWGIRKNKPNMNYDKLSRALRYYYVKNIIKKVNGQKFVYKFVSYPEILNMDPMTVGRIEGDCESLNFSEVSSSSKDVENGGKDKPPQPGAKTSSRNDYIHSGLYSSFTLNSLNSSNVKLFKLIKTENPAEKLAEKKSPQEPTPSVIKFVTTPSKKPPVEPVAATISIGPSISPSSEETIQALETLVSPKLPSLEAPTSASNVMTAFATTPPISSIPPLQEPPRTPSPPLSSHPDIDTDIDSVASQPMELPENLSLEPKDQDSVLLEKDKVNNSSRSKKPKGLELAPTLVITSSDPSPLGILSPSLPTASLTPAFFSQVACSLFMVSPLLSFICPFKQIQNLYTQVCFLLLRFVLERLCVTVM
# Summary of the method: as §1
# ETV2 = target: T4, ETV2 (Homo sapiens, UniProt O00321 1-342); details: protein: recombinant; tags: N-terminal GST; dsDNA, one strand shown
# T4 sequence: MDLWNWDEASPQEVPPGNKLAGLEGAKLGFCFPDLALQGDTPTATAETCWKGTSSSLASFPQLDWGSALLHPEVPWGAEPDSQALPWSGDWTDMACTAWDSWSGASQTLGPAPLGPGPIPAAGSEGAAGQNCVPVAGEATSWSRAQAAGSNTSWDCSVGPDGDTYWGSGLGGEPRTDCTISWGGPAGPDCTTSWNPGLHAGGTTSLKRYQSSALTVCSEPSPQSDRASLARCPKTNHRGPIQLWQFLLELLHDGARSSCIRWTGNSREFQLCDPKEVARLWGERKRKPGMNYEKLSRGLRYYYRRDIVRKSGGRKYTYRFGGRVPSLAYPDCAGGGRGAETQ
# Summary of the method: as §1
# ELF3 = target: T5, ELF3 (Homo sapiens, UniProt P78545 1-371); details: protein: recombinant; tags: N-terminal GST; dsDNA, one strand shown
# T5 sequence: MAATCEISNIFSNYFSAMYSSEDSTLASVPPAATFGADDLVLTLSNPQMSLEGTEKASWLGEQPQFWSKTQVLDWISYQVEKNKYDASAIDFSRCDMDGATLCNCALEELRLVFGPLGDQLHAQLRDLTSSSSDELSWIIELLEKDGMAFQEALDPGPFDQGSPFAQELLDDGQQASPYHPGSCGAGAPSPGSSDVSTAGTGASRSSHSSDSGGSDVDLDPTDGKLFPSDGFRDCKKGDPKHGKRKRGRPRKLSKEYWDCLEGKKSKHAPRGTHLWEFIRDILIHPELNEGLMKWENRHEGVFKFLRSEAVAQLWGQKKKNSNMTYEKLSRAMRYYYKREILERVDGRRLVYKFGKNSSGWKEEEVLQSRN
# Summary of the method: as §1
# CRX = CRX (Homo sapiens, UniProt O43186 1-299); details: protein: recombinant; tags: N-terminal GST; dsDNA, one strand shown
# Chain of CRX (O43186 whole entry): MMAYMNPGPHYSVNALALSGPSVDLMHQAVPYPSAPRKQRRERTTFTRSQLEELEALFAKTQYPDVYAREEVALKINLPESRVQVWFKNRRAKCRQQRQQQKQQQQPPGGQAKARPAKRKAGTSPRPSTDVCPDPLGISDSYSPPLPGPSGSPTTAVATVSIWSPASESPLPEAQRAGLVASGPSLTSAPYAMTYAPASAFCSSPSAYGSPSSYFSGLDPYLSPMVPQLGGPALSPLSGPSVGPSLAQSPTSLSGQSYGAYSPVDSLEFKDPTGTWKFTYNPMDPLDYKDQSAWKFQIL
# Summary of the method: as §1
# ETV1 = ETV1 (Homo sapiens, UniProt P50549 1-477); details: protein: recombinant; tags: N-terminal GST; dsDNA, one strand shown
# Chain of ETV1 (P50549 whole entry): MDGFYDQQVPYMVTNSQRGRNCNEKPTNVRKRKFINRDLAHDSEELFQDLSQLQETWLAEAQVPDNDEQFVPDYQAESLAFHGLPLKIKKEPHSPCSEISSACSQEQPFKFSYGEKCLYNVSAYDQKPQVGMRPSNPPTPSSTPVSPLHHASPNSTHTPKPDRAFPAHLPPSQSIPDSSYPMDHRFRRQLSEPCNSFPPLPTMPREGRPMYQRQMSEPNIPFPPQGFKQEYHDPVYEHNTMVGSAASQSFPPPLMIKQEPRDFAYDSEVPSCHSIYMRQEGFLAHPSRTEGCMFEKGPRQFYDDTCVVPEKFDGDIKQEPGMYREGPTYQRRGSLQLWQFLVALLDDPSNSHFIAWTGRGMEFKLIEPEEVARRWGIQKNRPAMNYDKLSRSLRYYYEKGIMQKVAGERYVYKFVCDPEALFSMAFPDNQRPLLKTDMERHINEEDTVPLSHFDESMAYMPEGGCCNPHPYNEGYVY
# Summary of the method: as §1
Sequence,binding signal (FEV),binding signal (ETV5),binding signal (HSF1),binding signal (SPIC),binding signal (ELF4),binding signal (ELK4),binding signal (ETV2),binding signal (ELF3),binding signal (CRX),binding signal (ETV1)
TTAAGG,"1.16 fold enrichment (6-mer frequency, TF over GST control)","1.11 fold enrichment (6-mer frequency, TF over GST control)","1.67 fold enrichment (6-mer frequency, TF over GST control)","1.23 fold enrichment (6-mer frequency, TF over GST control)","1.14 fold enrichment (6-mer frequency, TF over GST control)","1.25 fold enrichment (6-mer frequency, TF over GST control)","1.23 fold enrichment (6-mer frequency, TF over GST control)","1.2 fold enrichment (6-mer frequency, TF over GST control)","2.78 fold enrichment (6-mer frequency, TF over GST control)","1.15 fold enrichment (6-mer frequency, TF over GST control)"
TCCTTG,"1.21 fold enrichment (6-mer frequency, TF over GST control)","1.22 fold enrichment (6-mer frequency, TF over GST control)","1.15 fold enrichment (6-mer frequency, TF over GST control)","1.23 fold enrichment (6-mer frequency, TF over GST control)","1.27 fold enrichment (6-mer frequency, TF over GST control)","1.41 fold enrichment (6-mer frequency, TF over GST control)","1 fold enrichment (6-mer frequency, TF over GST control)","1.31 fold enrichment (6-mer frequency, TF over GST control)","1.11 fold enrichment (6-mer frequency, TF over GST control)","1.35 fold enrichment (6-mer frequency, TF over GST control)"
AATTAA,"1.14 fold enrichment (6-mer frequency, TF over GST control)","1.29 fold enrichment (6-mer frequency, TF over GST control)","1.74 fold enrichment (6-mer frequency, TF over GST control)","1.24 fold enrichment (6-mer frequency, TF over GST control)","1.26 fold enrichment (6-mer frequency, TF over GST control)","1.26 fold enrichment (6-mer frequency, TF over GST control)","1.2 fold enrichment (6-mer frequency, TF over GST control)","1.24 fold enrichment (6-mer frequency, TF over GST control)","2.5 fold enrichment (6-mer frequency, TF over GST control)","1.26 fold enrichment (6-mer frequency, TF over GST control)"
AACGAT,"1.15 fold enrichment (6-mer frequency, TF over GST control)","1.22 fold enrichment (6-mer frequency, TF over GST control)","1.32 fold enrichment (6-mer frequency, TF over GST control)","1.19 fold enrichment (6-mer frequency, TF over GST control)","1.17 fold enrichment (6-mer frequency, TF over GST control)","1.15 fold enrichment (6-mer frequency, TF over GST control)","1.35 fold enrichment (6-mer frequency, TF over GST control)","1.08 fold enrichment (6-mer frequency, TF over GST control)","1.38 fold enrichment (6-mer frequency, TF over GST control)","1.19 fold enrichment (6-mer frequency, TF over GST control)"
TGGCCT,"1.54 fold enrichment (6-mer frequency, TF over GST control)","1.4 fold enrichment (6-mer frequency, TF over GST control)","1.32 fold enrichment (6-mer frequency, TF over GST control)","1.26 fold enrichment (6-mer frequency, TF over GST control)","1.51 fold enrichment (6-mer frequency, TF over GST control)","1.53 fold enrichment (6-mer frequency, TF over GST control)","1.46 fold enrichment (6-mer frequency, TF over GST control)","1.47 fold enrichment (6-mer frequency, TF over GST control)","1.31 fold enrichment (6-mer frequency, TF over GST control)","1.27 fold enrichment (6-mer frequency, TF over GST control)"
GCTTGC,"1.2 fold enrichment (6-mer frequency, TF over GST control)","1.22 fold enrichment (6-mer frequency, TF over GST control)","1.1 fold enrichment (6-mer frequency, TF over GST control)","1.44 fold enrichment (6-mer frequency, TF over GST control)","1.09 fold enrichment (6-mer frequency, TF over GST control)","1.34 fold enrichment (6-mer frequency, TF over GST control)","1.31 fold enrichment (6-mer frequency, TF over GST control)","1.03 fold enrichment (6-mer frequency, TF over GST control)","1.14 fold enrichment (6-mer frequency, TF over GST control)","1.25 fold enrichment (6-mer frequency, TF over GST control)"
CCATAT,"1.24 fold enrichment (6-mer frequency, TF over GST control)","1.24 fold enrichment (6-mer frequency, TF over GST control)","1.12 fold enrichment (6-mer frequency, TF over GST control)","1.31 fold enrichment (6-mer frequency, TF over GST control)","1.17 fold enrichment (6-mer frequency, TF over GST control)","1.13 fold enrichment (6-mer frequency, TF over GST control)","1.29 fold enrichment (6-mer frequency, TF over GST control)","1.37 fold enrichment (6-mer frequency, TF over GST control)","1.09 fold enrichment (6-mer frequency, TF over GST control)","1.2 fold enrichment (6-mer frequency, TF over GST control)"
AACCAA,"1.19 fold enrichment (6-mer frequency, TF over GST control)","1.21 fold enrichment (6-mer frequency, TF over GST control)","1.08 fold enrichment (6-mer frequency, TF over GST control)","1.1 fold enrichment (6-mer frequency, TF over GST control)","1.33 fold enrichment (6-mer frequency, TF over GST control)","1.05 fold enrichment (6-mer frequency, TF over GST control)","1.21 fold enrichment (6-mer frequency, TF over GST control)","1.32 fold enrichment (6-mer frequency, TF over GST control)","1.09 fold enrichment (6-mer frequency, TF over GST control)","1.2 fold enrichment (6-mer frequency, TF over GST control)"
